According to the supplement of paper PMC6555819:

What was measured:
Assay in all cases: PBM binding z-score (relative to random genomic background probes); higher = stronger binding; sequences stand for … in GC…GCGATTGACAGCGTAGAATGAAGG
[1] = test system: FXR:RXRa (NR concentration 270 nM, RXRa partner concentration 90 nM)
Outline: (§1)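 Binding buffer was PBS pH 7.4 with 2% milk, 0.02% Triton X-100, 1 mM DTT, 0.2 mg/mL BSA and 0.4 mg/ml salmon testes DNA. In it, ligand-free nuclear receptor dimers were incubated 1 h on custom Agilent 4×180K protein-binding microarrays carrying double-stranded probes. Antibodies against each partner (one per run) detected binding, and z-scores were calculated against random background probes after regression normalization of scanned fluorescence.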

[2] = test system: LXRa:RXRa (NR concentration 270 nM, RXRa partner concentration 90 nM)
Outline: as §1

[3] = test system: LXRa homodimer (NR concentration 270 nM)
Outline: as §1

[4] = test system: LXRb:RXRa (NR concentration 270 nM, RXRa partner concentration 90 nM)
Outline: as §1

[5] = test system: LXRb homodimer (NR concentration 270 nM)
Outline: as §1

[6] = test system: PPARa:RXRa (NR concentration 270 nM, RXRa partner concentration 90 nM)
Outline: as §1

[7] = test system: PPARg:RXRa (NR concentration 180 nM, RXRa partner concentration 90 nM)
Outline: as §1

[8] = test system: PPARg:RXRa 270nM:90nM, anti-RXR (NR concentration 270 nM, RXRa partner concentration 90 nM)
Outline: as §1

[9] = test system: PPARg:RXRa 30nM:10nM, anti-RXR (NR concentration 30 nM, RXRa partner concentration 10 nM)
Outline: as §1

[10] = test system: PPARg:RXRa 90nM:30nM, anti-RXR (NR concentration 90 nM, RXRa partner concentration 30 nM)
Outline: as §1

[11] = test system: PPARg:RXRa DBDmut IVT, anti-RXR (DBD mutation: RXRa K156A/R161A, NR concentration 270 nM, RXRa partner concentration 90 nM)
Outline: as §1

[12] = test system: PPARg:RXRa IVT, anti-PPARg (NR concentration 270 nM, RXRa partner concentration 90 nM)
Outline: as §1

[13] = test system: PPARg DBDmut:RXRa IVT, anti-PPARg (DBD mutation: PPARg1 K132A/R137A, NR concentration 270 nM, RXRa partner concentration 90 nM)
Outline: as §1

[14] = test system: PPARg DBDmut IVT, anti-PPARg (DBD mutation: PPARg1 K132A/R137A, NR concentration 270 nM)
Outline: as §1

[15] = test system: PPARg homodimer (NR concentration 180 nM)
Outline: as §1

[16] = test system: PXR:RXRa (NR concentration 270 nM, RXRa partner concentration 90 nM)
Outline: as §1

[17] = test system: PXR homodimer (NR concentration 270 nM)
Outline: as §1

[18] = test system: RARa:RXR (NR concentration 270 nM, RXRa partner concentration 90 nM)
Outline: as §1

[19] = test system: RARa homodimer (NR concentration 270 nM)
Outline: as §1

[20] = test system: RARb:RXRa (NR concentration 270 nM, RXRa partner concentration 90 nM)
Outline: as §1

Sequence	PBM binding z-score [1]	PBM binding z-score [2]	PBM binding z-score [3]	PBM binding z-score [4]	PBM binding z-score [5]	PBM binding z-score [6]	PBM binding z-score [7]	PBM binding z-score [8]	PBM binding z-score [9]	PBM binding z-score [10]	PBM binding z-score [11]	PBM binding z-score [12]	PBM binding z-score [13]	PBM binding z-score [14]	PBM binding z-score [15]	PBM binding z-score [16]	PBM binding z-score [17]	PBM binding z-score [18]	PBM binding z-score [19]	PBM binding z-score [20]
AGAATGAGCTTACCAAAGATCAGGGAAACGCTTG	-0.649	-0.433	-0.203	-0.523	-0.394	-0.401	0.53	0.206	0.32	-0.0483	-0.815	-0.433	-0.258	-0.198	-0.572	-0.428	-0.462	-0.0887	-0.255	-0.501
CCTTACGGGTCACTGGCAGGTTATAGCATTTGGA	5.13	4.36	0.174	3.52	-0.315	5.15	4.06	4.83	1.9	3.26	2.85	3.68	0.22	1.16	3.67	4.02	0.0403	5.02	0.895	3.99
TCAGACAGGTGAAGGTAACTCGGGTACGCAGTCG	1.07	2.93	0.00206	1.44	-0.167	1.46	0.656	2.33	3.89	3.22	2.75	1.56	-0.468	-0.323	0.71	0.846	0.151	0.795	0.419	1.46
ATATGTAGGTTACATCCGGGTCATGCAGGCTATG	2.18	3.82	0.802	2.38	0.427	4.45	6.06	5.18	2.64	4.3	7.41	7.25	2.04	1.91	1.38	3.26	0.751	3.55	0.629	2.36
ATATGTAGGTTACATTCGGGTCATTCAGGCTATG	2.91	4.73	1.76	3.19	1.04	4.3	5.53	5.07	2.31	4.62	7.46	7.26	5.28	2.88	2.4	3.85	3.72	3.65	1.02	2.32
CGAACTAGGTCAGAACAGGACAGCGAAGGATGAT	1.13	0.841	-0.226	0.393	-0.43	3.3	5.21	4.4	1.79	3.38	6.88	7.17	2.58	2.2	1.18	0.861	-0.18	1.86	0.0245	2.88
ATCTCTAGGTAAAAGTTCAGGGAATCCCGAGGAT	1.28	1.71	1.26	1.12	1.04	4.42	8.19	7.53	7.81	8.27	2.01	3.72	1.02	1.51	1.25	1.96	1.15	2.06	1.33	2.62
TAGCCTAGGGCAGATCGGGCCAGTATACGCTATA	-0.551	-0.549	-0.559	-0.757	-1.16	-0.359	0.168	-0.585	-0.695	-0.348	-0.53	-0.145	-0.91	-1.38	-0.781	-0.394	-0.7	0.406	-1.26	0.79
TCTATTAGTTGAAGGGCAACCGGCGAGTCCGTTT	0.888	1.19	0.417	0.88	0.229	0.966	-0.211	2.04	3.53	2.92	2.36	0.473	0.341	0.729	1.25	0.943	0.705	0.455	0.951	1.74
CGTGCAAGGTCAATGCTAGGTCAGTGAAAGCATT	6.79	5.7	1.91	4.42	0.212	5.53	4.26	5.03	1.47	3.77	3.32	4.08	0.426	-0.53	3.59	4.91	0.967	6.46	0.996	5.34
AGTCAAAGTTCACTAGGTAACGTCAGATTCAGCT	4.66	4.88	2.92	2.84	0.994	4.68	6.81	6.74	4.13	5.98	2.77	4.95	1.36	0.959	2.35	3.97	3.07	3.22	1.07	4.88
CATACAGGGTCAGCTAAGCCAGAGTAGGGACGGC	4.23	2.89	0.0357	2.17	0.175	4.39	3.57	2.87	0.539	1.9	1.39	2.48	1.15	0.523	1.5	2.16	-0.442	3.02	0.0387	3.9
ACTATTAGTTGAGACGAGGGCAACTGATAGGTTG	0.629	-0.0348	0.074	-0.0916	-0.0432	0.621	0.7	0.45	0.365	0.668	0.393	0.643	1.37	1.23	0.253	1.22	0.231	0.44	0.299	1.16
CGTCCAAGGTGAATGCTAGGTCAGTGAAAGCATT	0.506	1.19	0.158	0.617	-0.905	1.73	0.352	0.668	-0.499	0.352	2.03	2.41	-0.677	-0.549	0.968	0.776	-0.645	1.8	-0.245	2.42
